Molecules are shown by their SMILES. Calls of active or inactive are those of the source.

The nature of test [1]: binders of probe aFSTL3 on microarray, primary screen, stem cell growth factor project, biochemical, small-molecule microarray, fluorescence 635/667 (AID 1064).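 Also: measures binding of the biotinylated anti-FSTL3 antibody to printed compounds.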 Conditions: higher = more signal.
Test [2] is described as follows: binders from COS7 lysate, DM2A8 probe, primary screen, torsin A project, cell lysate, small-molecule microarray, fluorescence 635/667 (AID 1065). Conditions: higher = more signal, COS7 lysate expressing mutant human TOR1A.
A short description of test [3]: binders of probe aFGF2 on microarray, primary screen, stem cell growth factor project, biochemical, small-molecule microarray, fluorescence 635/667 (AID 1067).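 Also: measures binding of biotinylated aFGF2 protein to printed compounds on slides; z-score merges feature fluorescence and signal-to-noise across triplicate slides.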 Conditions: higher = more signal.
Test [4] can be described thus: binders of probe aFGF10 on microarray, primary screen, stem cell growth factor project, biochemical, small-molecule microarray, fluorescence 635/667 (AID 1071).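 Also: score merges 667 nm spot intensity and signal to noise from triplicate slides.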 Particulars: higher = more signal.
Test [5] addresses Neurogenic locus notch homolog protein 2 (Homo sapiens) (UniProt Q04721). The test is described as follows: Notch2 binders on small-molecule microarrays, primary screen, biochemical, small-molecule microarray, 635 nm fluorescence, stem cell growth factors (AID 1073). Particulars: Notch2 binding, higher = more signal.
In test [6] the target is Pro-neuregulin-1, membrane-bound isoform (Homo sapiens) (UniProt Q02297). As to the kind of experiment: NRG1 binders on small-molecule microarrays, primary screen, psychiatric disease protein project, biochemical, small-molecule microarray, fluorescence 635/667 (AID 1075).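 Also: score combines 667 nm spot fluorescence with signal to noise.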 Particulars: NRG1 binding, 635 nm fluorescence, higher = more signal.
Sequence of Pro-neuregulin-1, membrane-bound isoform (Homo sapiens) (Q02297 whole entry, looked up, the tested form may be a part, canonical isoform): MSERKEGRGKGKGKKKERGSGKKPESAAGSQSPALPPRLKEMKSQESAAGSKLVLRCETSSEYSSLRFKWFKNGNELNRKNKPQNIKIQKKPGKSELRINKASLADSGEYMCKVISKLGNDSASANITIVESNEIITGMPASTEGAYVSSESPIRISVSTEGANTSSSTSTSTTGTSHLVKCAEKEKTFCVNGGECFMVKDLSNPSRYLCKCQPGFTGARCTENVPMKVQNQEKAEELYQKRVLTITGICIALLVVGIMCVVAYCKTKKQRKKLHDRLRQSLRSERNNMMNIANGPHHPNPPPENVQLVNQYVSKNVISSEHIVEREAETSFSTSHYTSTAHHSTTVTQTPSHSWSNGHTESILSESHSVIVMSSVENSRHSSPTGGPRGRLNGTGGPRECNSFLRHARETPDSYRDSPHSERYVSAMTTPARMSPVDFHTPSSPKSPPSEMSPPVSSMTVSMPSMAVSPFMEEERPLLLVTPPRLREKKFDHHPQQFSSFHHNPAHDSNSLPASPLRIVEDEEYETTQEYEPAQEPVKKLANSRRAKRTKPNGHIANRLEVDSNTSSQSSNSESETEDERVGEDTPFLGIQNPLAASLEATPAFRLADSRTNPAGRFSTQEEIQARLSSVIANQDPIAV
Test [7] deals with Neuregulin-1 EGF-like domain. As to the kind of experiment: binders of neuregulin-1 EGF-like domain, primary screen, biochemical, small-molecule microarray, 635 nm fluorescence (AID 1081).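 Also: binding of the protein to compounds printed on small-molecule microarray slides.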 Conditions: small-molecule microarray binding, higher = more signal.
The nature of test [8]: FRG1 promoter luciferase signal modulators, primary screen, FRG1 inhibition for FSHD, cell-based, C2C12 myotubes, firefly/Renilla luciferase, luminescence (AID 1084). Conditions: higher = more signal, called active from +8 up or from −8 down.
The nature of test [9]: binders of probe aFST on microarray, primary screen, stem cell growth factor project, biochemical, small-molecule microarray, fluorescence 635/667 (AID 1086).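 Also: score merges 667 nm fluorescence with signal-to-noise of each printed compound spot.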 Conditions: higher = more signal.
The nature of test [10]: binders of probe aHhip on microarray, primary screen, stem cell growth factor project, biochemical, small-molecule microarray, fluorescence 635/667 (AID 1087).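 Also: score merges spot fluorescence at 667nm with spot signal to noise ratio.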 Conditions: higher = more signal.

Sequence of Neurogenic locus notch homolog protein 2 (Homo sapiens) (Q04721 whole entry, looked up, canonical isoform): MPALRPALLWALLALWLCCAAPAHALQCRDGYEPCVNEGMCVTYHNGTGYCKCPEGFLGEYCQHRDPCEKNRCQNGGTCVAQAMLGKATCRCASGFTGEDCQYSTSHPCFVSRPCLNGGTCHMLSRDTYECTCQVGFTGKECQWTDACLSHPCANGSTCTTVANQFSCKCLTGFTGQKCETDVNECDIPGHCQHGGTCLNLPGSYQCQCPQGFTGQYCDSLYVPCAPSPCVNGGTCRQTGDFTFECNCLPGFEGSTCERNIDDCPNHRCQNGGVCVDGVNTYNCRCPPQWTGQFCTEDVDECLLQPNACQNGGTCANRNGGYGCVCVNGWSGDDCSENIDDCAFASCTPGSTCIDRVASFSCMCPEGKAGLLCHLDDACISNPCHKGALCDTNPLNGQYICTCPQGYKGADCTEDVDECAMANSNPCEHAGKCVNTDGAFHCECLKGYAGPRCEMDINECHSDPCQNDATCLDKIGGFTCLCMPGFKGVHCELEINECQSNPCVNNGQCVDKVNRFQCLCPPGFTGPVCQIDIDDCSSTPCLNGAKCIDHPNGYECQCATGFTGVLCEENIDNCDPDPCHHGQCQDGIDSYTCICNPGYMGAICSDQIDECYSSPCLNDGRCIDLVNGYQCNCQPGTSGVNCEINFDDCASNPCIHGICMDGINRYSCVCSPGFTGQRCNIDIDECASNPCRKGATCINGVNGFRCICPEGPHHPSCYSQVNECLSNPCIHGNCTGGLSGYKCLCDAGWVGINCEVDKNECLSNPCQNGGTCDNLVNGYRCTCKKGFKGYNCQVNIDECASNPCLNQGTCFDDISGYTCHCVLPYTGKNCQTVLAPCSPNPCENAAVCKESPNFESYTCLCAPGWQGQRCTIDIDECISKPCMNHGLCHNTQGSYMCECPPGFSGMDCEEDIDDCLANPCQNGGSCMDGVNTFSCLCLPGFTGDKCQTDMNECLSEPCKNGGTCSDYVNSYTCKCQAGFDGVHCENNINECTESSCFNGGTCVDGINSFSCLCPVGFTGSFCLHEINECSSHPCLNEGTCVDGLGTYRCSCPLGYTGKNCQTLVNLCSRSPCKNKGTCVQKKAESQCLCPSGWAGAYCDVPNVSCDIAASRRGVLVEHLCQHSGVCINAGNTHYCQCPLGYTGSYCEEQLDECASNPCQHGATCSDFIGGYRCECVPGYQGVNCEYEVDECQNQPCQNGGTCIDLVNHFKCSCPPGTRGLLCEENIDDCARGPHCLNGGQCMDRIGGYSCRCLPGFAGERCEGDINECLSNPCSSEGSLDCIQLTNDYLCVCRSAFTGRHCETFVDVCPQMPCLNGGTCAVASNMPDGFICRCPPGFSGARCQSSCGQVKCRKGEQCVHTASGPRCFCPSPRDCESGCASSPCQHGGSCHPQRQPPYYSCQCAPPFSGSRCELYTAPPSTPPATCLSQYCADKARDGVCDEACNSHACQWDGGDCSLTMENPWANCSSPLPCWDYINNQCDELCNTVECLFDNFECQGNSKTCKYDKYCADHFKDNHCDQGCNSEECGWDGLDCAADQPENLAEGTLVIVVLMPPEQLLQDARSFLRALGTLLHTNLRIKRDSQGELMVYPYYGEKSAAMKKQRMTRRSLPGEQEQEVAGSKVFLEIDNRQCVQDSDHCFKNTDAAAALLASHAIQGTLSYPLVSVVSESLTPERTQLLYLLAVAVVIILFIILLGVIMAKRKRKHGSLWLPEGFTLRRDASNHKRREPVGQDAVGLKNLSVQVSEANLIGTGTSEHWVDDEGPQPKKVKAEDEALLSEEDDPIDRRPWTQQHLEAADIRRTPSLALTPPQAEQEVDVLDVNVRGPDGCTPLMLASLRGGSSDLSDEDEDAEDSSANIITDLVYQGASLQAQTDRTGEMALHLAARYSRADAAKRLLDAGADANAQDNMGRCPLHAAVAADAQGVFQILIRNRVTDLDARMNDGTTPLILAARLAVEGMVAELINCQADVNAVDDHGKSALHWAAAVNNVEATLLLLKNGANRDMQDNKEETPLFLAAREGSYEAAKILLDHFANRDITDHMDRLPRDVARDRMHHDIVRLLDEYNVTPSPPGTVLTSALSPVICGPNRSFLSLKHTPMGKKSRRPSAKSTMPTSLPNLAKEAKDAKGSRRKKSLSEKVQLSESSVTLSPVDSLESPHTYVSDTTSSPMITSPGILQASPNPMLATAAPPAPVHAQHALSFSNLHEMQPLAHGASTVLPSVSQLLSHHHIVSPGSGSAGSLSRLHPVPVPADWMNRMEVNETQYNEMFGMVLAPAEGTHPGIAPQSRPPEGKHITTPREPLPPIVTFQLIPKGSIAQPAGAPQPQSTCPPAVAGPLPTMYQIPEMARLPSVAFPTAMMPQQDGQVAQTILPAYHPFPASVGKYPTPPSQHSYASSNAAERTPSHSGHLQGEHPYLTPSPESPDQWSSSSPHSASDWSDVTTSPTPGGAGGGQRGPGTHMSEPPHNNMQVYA

On to `CCOC(=O)C1=CC[C@H]2C(=O)N(c3ccccc3)C(=O)[C@@H]12`, for which the composite z-score in test [1] was -0.368; in test [2] it was 0.606; in test [3], 0.05; in test [4], 1.07; in test [5], 1.61; in test [6], 1.37. Moreover, the composite z-score is 1.32 in test [7], 0.743 in test [9] and -0.0237 in [10]. Besides, the z-score in test [8] was -0.775 (inactive).
On to `CCCCCCCCCCC(O)C1C=CC2C(=O)NC(=O)C2N1Nc1ccc(Cl)cc1Cl` (stereo not given), for which the composite z-score in [1] was 0.133; in test [2], -1.22; in test [3], -0.0667; in test [4], 0.159; in [5] it was -0.218; in test [6], 1.02. In addition, the composite z-score in test [7] is 0.436; in [9], 0.0804; in test [10], -0.0237. Also, in test [8], the z-score was 1.32 (inactive).
Take `O=C1[C@H]2C=C(Br)[C@H](C[C@@H]2OCCCCCCO)[C@@]12CO2`: the composite z-score in test [1] was 0.125; in test [2] it was 0.629; in [3] it was -0.0443; in test [4] it was -0.0632; in test [5] it was -0.565; in test [6], -0.429. Further, the composite z-score was -0.394 in test [7], 0.0363 in test [9] and 0.122 in [10]. The z-score in test [8] was -0.0205 (inactive).
As for `COCCOC(=O)N1C(=O)[C@@]2(c3cc(C#CC4(O)CCCCCC4)ccc31)[C@H](c1ccccc1OCCO)N1[C@H](c3ccccc3)[C@H](c3ccccc3)OC(=O)[C@H]1[C@@H]2C(=O)N1CCc2cc(OC)c(OC)cc2C1`, the composite z-score in [1] is -0.207; in test [2], 0.788; in [3], -0.0685; in test [4], 0.542; in test [5], 1.03; in test [6] it was 1.6. In addition, the composite z-score was determined as 1.19 in [7], 0.223 in [9] and 0.177 in test [10]. Also, the z-score in test [8] was -0.658 (inactive).
For the compound `CCCCN1CC=CC23O[C@@H]4/C=C\CCCOC(=O)C4[C@H]2C(=O)N(CCCCCO)[C@@H]3C1=O` (stereo not given in full), the composite z-score in [1] was 0.485; in test [2], -0.465; in test [3] it was -0.0985; in [4] it was -0.0739; in test [5] it was -0.901; in test [6] it was -1.18. Further, the composite z-score in test [7] was 1.26; in test [9], -0.804; in test [10], -0.249. For the same compound, in [8], the z-score was 0.368 (inactive).
As to `COC(=O)C(CC#Cc1ccc2c(c1)[C@]1(C(=O)N2)[C@H](c2ccc(O)cc2)N2[C@H](c3ccccc3)[C@H](c3ccccc3)OC(=O)[C@H]2[C@@H]1C(=O)N1CCN(c2ncccn2)CC1)C(=O)OC`, the composite z-score in test [1] is 0.136; in test [2], 0.215; in test [3], -0.0035; in test [4], 0.349; in [5], 0.577; in test [6], 1.86. Moreover, the composite z-score in [7] was found to be 1.35; in test [9] it was 0.599; in test [10], 0.351. In addition, the z-score in test [8] is -1.36 (inactive).
With `CC(C)CN1C(=O)[C@@]2(c3ccc([N+](=O)[O-])cc3)CC(=O)N(C3CCCCC3)[C@@H]2c2ccc(CO)cc21`, the composite z-score in test [1] was 0.206; in test [2], -0.72; in test [3] it was -0.0954; in test [4], -0.991; in [5] it was -0.649; in test [6], -0.303. Besides, the figures for the composite z-score in [7], in test [9] and in [10] were -0.429, -1.09 and -0.0994, respectively. Also, the z-score in test [8] is 0.953 (inactive).
For the compound `C=C(/C(=C/C[C@H](OC(C)=O)c1ccc(OCCO)cc1)c1cc(C(=O)OC)ccc1OC)C(C)C`, the composite z-score in [1] was -0.183; in test [2], 0.585; in [3], -0.145; in test [4], 0.41; in test [5] it was 0.219; in test [6], 1.17. Moreover, the composite z-score in [7] was 0.376; in test [9], 0.388; in test [10], -0.175. Besides, the z-score in test [8] was -0.863 (inactive).
Turning to `C=CC[C@]1(C(N)=O)COC(c2ccc(OCCCO)cc2)=N1`, the composite z-score in [1] is -0.123; in test [2], 0.38; in test [3], -0.0407; in test [4], 0.282; in [5], 0.85; in test [6] it was 0.0632. The composite z-score in [7] was 1.09; in test [9], 0.418; in test [10], -0.0645. Also, the z-score in [8] was -0.25 (inactive).
As for `CC(C)[Si](C#CCCCC#N)(Oc1ccccc1Br)C(C)C`, the composite z-score in test [1] was -0.517; in test [2], 0.14; in test [3], -0.182; in [4] it was 0.151; in test [5] it was 0.266; in test [6], 0.151. The composite z-score in [7] was 0.204; in [9] it was 0.155; in [10], 0.316. For the same compound, the z-score in [8] is 0.382 (inactive).
Take `O=C(O)[C@H]1C[C@H]2C(=O)N3CCC[C@H]3C(=O)N2[C@H]1c1ccc(O)cc1`: the composite z-score in [1] is 1.22; in [2] it was -0.104; in [3], -0.195; in test [4], -0.929; in [5], -2.12; in test [6] it was -0.0857. Moreover, the composite z-score was 0.804 in [7], -0.834 in test [9] and 0.147 in test [10]. Further, the z-score in [8] was -0.305 (inactive).
For the compound `O=C(O)[C@@]1(CCS(=O)(=O)c2ccccc2)N=C(c2ccc(OCCCO)cc2)O[C@H]1c1ccccc1`, the composite z-score in test [1] is 0.132; in [2], -0.0272; in [3], 0.0654; in test [4] it was -0.029; in test [5], 0.604; in test [6], 1.62. The figures for the composite z-score in [7], in [9] and in test [10] were 1.06, 0.38 and -0.0994, respectively. Moreover, the z-score in test [8] is 2.18 (inactive).
On to `C=C(C(=O)CC[C@H](OC(C)=O)c1ccccc1OCCO)C(C)C`, for which the composite z-score in test [1] was -0.214; in test [2], -1.03; in [3] it was -0.0985; in [4], 0.317; in test [5] it was -0.926; in test [6], -0.49. Besides, the composite z-score was -0.862 in test [7], -0.327 in test [9] and 0.0854 in test [10]. For the same compound, in test [8], the z-score is -4.37 (inactive).
On to `CC(C)[Si](C#C[Si](C(C)C)(C(C)C)C(C)C)(O[C@H](C)c1cn(Cc2ccccc2)nn1)C(C)C`, for which the composite z-score is -0.169 in test [1]; 0.209 in test [2]; -0.106 in test [3]; 0.422 in test [4]; 0.795 in [5]; 0.566 in test [6]. For the same compound, the composite z-score in test [7] is 0.938; in test [9], 0.372; in [10], -0.337. In addition, the z-score in test [8] was -1.66 (inactive).
For `[N-]=[N+]=NCc1ccccc1[C@H]1OC(c2ccc(OCCCO)cc2)=N[C@@]1(Cc1ccccc1)C(=O)N1CCCCC1`, the composite z-score in [1] is -0.222; in test [2], 0.368; in test [3] it was 0.022; in test [4], 0.78; in [5], 1.46; in test [6], 0.947. Further, the composite z-score in test [7] is 1.18; in test [9], 0.573; in test [10] it was -0.201. For the same compound, in [8], the z-score was -2.51 (inactive).
`CCCCN1CC=CC23O[C@@H]4C=CCCOC(=O)C4[C@H]2C(=O)N(CCCCCO)[C@@H]3C1=O` (stereo not given in full): the composite z-score in test [1] was -0.376; in test [2] it was -0.055; in test [3], -0.107; in test [4], -0.0632; in test [5], -1.06; in test [6] it was -0.169. Moreover, the composite z-score in test [7] was 1.46; in [9] it was -0.79; in test [10] it was 0.107. Besides, the z-score in [8] is -0.834 (inactive).
